From article PMC11006913
Changes are numbered by the printed parent chain.

Legend:
Test in all cases: PBM; 200 nM protein, PBS
Conditions in all cases: dsDNA, one strand shown
PAX4 [1] = biological target: T1, PAX4 (Homo sapiens, UniProt O43316 9-242, R200K)
T1 sequence: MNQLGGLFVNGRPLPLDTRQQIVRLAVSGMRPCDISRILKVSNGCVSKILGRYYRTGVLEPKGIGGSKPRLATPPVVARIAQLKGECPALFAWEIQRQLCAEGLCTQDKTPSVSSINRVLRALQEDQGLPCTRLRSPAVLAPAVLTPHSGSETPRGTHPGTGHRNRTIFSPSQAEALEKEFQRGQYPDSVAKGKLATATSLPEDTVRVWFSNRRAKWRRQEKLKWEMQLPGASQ

PAX4 [2] = biological target: T2, PAX4 (Homo sapiens, UniProt O43316 9-242)
T2 sequence: T1 sequence with K192R

PAX4 [3] = biological target: T3, PAX4 (Homo sapiens, UniProt O43316 9-242, F177V)
T3 sequence: T1 sequence with F169V, K192R

PAX4 [4] = biological target: T4, PAX4 (Homo sapiens, UniProt O43316 9-242, F177Y)
T4 sequence: T1 sequence with F169Y, K192R

PAX4 [5] = biological target: T5, PAX4 (Homo sapiens, UniProt O43316 9-242, R227W)
T5 sequence: T1 sequence with K192R, R219W

HOXB9 [6] = biological target: HOXB9 (Homo sapiens, UniProt P17482 171-250, T197M)
HOXC9 [7] = biological target: HOXC9 (Homo sapiens, UniProt P31274 178-260, K195R)
HOXB6 = HOXB6 (Homo sapiens, UniProt P17509 132-218)
VAX1 = VAX1 (Homo sapiens, UniProt Q5SQQ9 86-172)
HOXB9 [8] = biological target: HOXB9 (Homo sapiens, UniProt P17482 171-250)
HOXB9 [9] = biological target: HOXB9 (Homo sapiens, UniProt P17482 171-250, R186Q)
HOXA2 [10] = biological target: HOXA2 (Homo sapiens, UniProt O43364 129-215, Y150S)
HOXA2 [11] = biological target: HOXA2 (Homo sapiens, UniProt O43364 129-215)
VENTX = biological target: T6, VENTX (Homo sapiens, UniProt O95231 78-163)
T6 sequence: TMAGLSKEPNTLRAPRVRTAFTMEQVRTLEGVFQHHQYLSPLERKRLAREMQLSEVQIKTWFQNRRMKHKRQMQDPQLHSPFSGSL

HOXC9 [12] = biological target: HOXC9 (Homo sapiens, UniProt P31274 178-260)
HOXC9 [13] = biological target: HOXC9 (Homo sapiens, UniProt P31274 178-260, R193K)
HOXC9 [14] = biological target: HOXC9 (Homo sapiens, UniProt P31274 178-260, R222W)
HOXC10 [15] = biological target: HOXC10 (Homo sapiens, UniProt Q9NYD6 254-340)
HOXC10 [16] = biological target: HOXC10 (Homo sapiens, UniProt Q9NYD6 254-340, K271E)
Chain of HOXC10 (Homo sapiens, UniProt Q9NYD6 254-340, K271E) (Q9NYD6 254-340 K271E): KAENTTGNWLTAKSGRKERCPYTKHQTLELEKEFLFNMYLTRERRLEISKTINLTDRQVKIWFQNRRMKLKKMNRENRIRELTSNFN

Chain of HOXB9 (Homo sapiens, UniProt P17482 171-250, T197M) (P17482 171-250 T197M): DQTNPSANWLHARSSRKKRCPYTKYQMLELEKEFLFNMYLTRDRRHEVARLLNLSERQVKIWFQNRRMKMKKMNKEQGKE
Chain of VAX1 (Q5SQQ9 86-172): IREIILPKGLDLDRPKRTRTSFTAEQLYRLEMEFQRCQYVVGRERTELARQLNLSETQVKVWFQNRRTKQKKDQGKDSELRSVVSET
Chain of HOXA2 (Homo sapiens, UniProt O43364 129-215) (O43364 129-215): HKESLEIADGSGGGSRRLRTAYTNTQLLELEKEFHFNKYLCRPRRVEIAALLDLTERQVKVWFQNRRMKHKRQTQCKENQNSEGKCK
Chain of HOXC9 (Homo sapiens, UniProt P31274 178-260, R222W) (P31274 178-260 R222W): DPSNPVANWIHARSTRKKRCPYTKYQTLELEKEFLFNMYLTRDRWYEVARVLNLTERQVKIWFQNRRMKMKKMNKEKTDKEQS
Chain of HOXC9 (Homo sapiens, UniProt P31274 178-260) (P31274 178-260): as the sequence (P31274 178-260 R222W) above, with W45R counted along it
Chain of HOXA2 (Homo sapiens, UniProt O43364 129-215, Y150S) (O43364 129-215 Y150S): as the sequence (O43364 129-215) above, with Y22S counted along it
Chain of HOXC9 (Homo sapiens, UniProt P31274 178-260, K195R) (P31274 178-260 K195R): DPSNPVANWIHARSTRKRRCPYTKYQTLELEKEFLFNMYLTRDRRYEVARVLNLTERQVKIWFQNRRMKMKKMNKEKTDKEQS
Chain of HOXB6 (P17509 132-218): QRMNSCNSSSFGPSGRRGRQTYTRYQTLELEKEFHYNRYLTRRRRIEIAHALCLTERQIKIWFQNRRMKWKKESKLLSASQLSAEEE
Chain of HOXC9 (Homo sapiens, UniProt P31274 178-260, R193K) (P31274 178-260 R193K): as the sequence (P31274 178-260 R222W) above, with R16K, W45R counted along it
Chain of HOXB9 (Homo sapiens, UniProt P17482 171-250, R186Q) (P17482 171-250 R186Q): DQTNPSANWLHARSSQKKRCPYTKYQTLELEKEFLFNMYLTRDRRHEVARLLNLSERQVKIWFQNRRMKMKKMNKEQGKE
Chain of HOXC10 (Homo sapiens, UniProt Q9NYD6 254-340) (Q9NYD6 254-340): as the sequence (Q9NYD6 254-340 K271E) above, with E18K counted along it
Chain of HOXB9 (Homo sapiens, UniProt P17482 171-250) (P17482 171-250): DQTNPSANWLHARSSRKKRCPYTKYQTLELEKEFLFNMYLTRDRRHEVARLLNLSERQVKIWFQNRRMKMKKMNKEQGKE

AATTAAGC
binding signal (PAX4 [1]): 11.7 upbm affinity estimate (log intensity, higher = more binding, comparable within an allelic series)
binding signal (PAX4 [2]): 12.2 upbm affinity estimate (log intensity, higher = more binding, comparable within an allelic series)
binding signal (PAX4 [3]): 10.5 upbm affinity estimate (log intensity, higher = more binding, comparable within an allelic series)
binding signal (PAX4 [4]): 11 upbm affinity estimate (log intensity, higher = more binding, comparable within an allelic series)
binding signal (PAX4 [5]): 10.9 upbm affinity estimate (log intensity, higher = more binding, comparable within an allelic series)

CAATTATA
binding signal (HOXB9 [6]): 10.1 upbm affinity estimate (log intensity, higher = more binding, comparable within an allelic series)
binding signal (HOXC9 [7]): 12.5 upbm affinity estimate (log intensity, higher = more binding, comparable within an allelic series)
binding signal (HOXB6): 11.9 upbm affinity estimate (log intensity, higher = more binding, comparable within an allelic series)

AATTAGCC
binding signal (PAX4 [1]): 11.5 upbm affinity estimate (log intensity, higher = more binding, comparable within an allelic series)
binding signal (PAX4 [2]): 12.1 upbm affinity estimate (log intensity, higher = more binding, comparable within an allelic series)
binding signal (PAX4 [3]): 10.1 upbm affinity estimate (log intensity, higher = more binding, comparable within an allelic series)
binding signal (PAX4 [4]): 10.5 upbm affinity estimate (log intensity, higher = more binding, comparable within an allelic series)
binding signal (VAX1): 12.7 upbm affinity estimate (log intensity, higher = more binding, comparable within an allelic series)
binding signal (PAX4 [5]): 10.6 upbm affinity estimate (log intensity, higher = more binding, comparable within an allelic series)

GACAATTA
binding signal (HOXB9 [6]): 9.97 upbm affinity estimate (log intensity, higher = more binding, comparable within an allelic series)
binding signal (HOXB6): 11.7 upbm affinity estimate (log intensity, higher = more binding, comparable within an allelic series)

AATTAACT
binding signal (PAX4 [1]): 11.7 upbm affinity estimate (log intensity, higher = more binding, comparable within an allelic series)
binding signal (PAX4 [2]): 12.3 upbm affinity estimate (log intensity, higher = more binding, comparable within an allelic series)
binding signal (PAX4 [3]): 10.5 upbm affinity estimate (log intensity, higher = more binding, comparable within an allelic series)
binding signal (PAX4 [4]): 10.9 upbm affinity estimate (log intensity, higher = more binding, comparable within an allelic series)
binding signal (PAX4 [5]): 10.9 upbm affinity estimate (log intensity, higher = more binding, comparable within an allelic series)
binding signal (HOXB6): 11.6 upbm affinity estimate (log intensity, higher = more binding, comparable within an allelic series)

GAGGGGGC
binding signal (HOXB9 [6]): 8.48 upbm affinity estimate (log intensity, higher = more binding, comparable within an allelic series)
binding signal (HOXB9 [8]): 8.37 upbm affinity estimate (log intensity, higher = more binding, comparable within an allelic series)
binding signal (HOXB9 [9]): 8.62 upbm affinity estimate (log intensity, higher = more binding, comparable within an allelic series)
binding signal (HOXA2 [10]): 10.2 upbm affinity estimate (log intensity, higher = more binding, comparable within an allelic series)
binding signal (HOXA2 [11]): 7.38 upbm affinity estimate (log intensity, higher = more binding, comparable within an allelic series)

AATTAAGT
binding signal (PAX4 [1]): 11.6 upbm affinity estimate (log intensity, higher = more binding, comparable within an allelic series)
binding signal (PAX4 [2]): 12.1 upbm affinity estimate (log intensity, higher = more binding, comparable within an allelic series)
binding signal (PAX4 [3]): 10.5 upbm affinity estimate (log intensity, higher = more binding, comparable within an allelic series)
binding signal (PAX4 [4]): 10.9 upbm affinity estimate (log intensity, higher = more binding, comparable within an allelic series)
binding signal (PAX4 [5]): 10.8 upbm affinity estimate (log intensity, higher = more binding, comparable within an allelic series)
binding signal (HOXA2 [10]): 10.8 upbm affinity estimate (log intensity, higher = more binding, comparable within an allelic series)
binding signal (HOXA2 [11]): 11.7 upbm affinity estimate (log intensity, higher = more binding, comparable within an allelic series)

CAATTAGG
binding signal (VENTX): 12.7 upbm affinity estimate (log intensity, higher = more binding, comparable within an allelic series)
binding signal (VAX1): 12.9 upbm affinity estimate (log intensity, higher = more binding, comparable within an allelic series)
binding signal (HOXA2 [10]): 10.8 upbm affinity estimate (log intensity, higher = more binding, comparable within an allelic series)
binding signal (HOXA2 [11]): 12.1 upbm affinity estimate (log intensity, higher = more binding, comparable within an allelic series)

CAATTAGA
binding signal (VAX1): 12.6 upbm affinity estimate (log intensity, higher = more binding, comparable within an allelic series)

CAATTACA
binding signal (HOXB6): 11.4 upbm affinity estimate (log intensity, higher = more binding, comparable within an allelic series)

CCCGGCTC
binding signal (HOXC9 [7]): 9.4 upbm affinity estimate (log intensity, higher = more binding, comparable within an allelic series)
binding signal (HOXC9 [12]): 9.46 upbm affinity estimate (log intensity, higher = more binding, comparable within an allelic series)
binding signal (HOXC9 [13]): 9.4 upbm affinity estimate (log intensity, higher = more binding, comparable within an allelic series)
binding signal (HOXC9 [14]): 9.63 upbm affinity estimate (log intensity, higher = more binding, comparable within an allelic series)

GCAGGCGC
binding signal (HOXC10 [15]): 9.86 upbm affinity estimate (log intensity, higher = more binding, comparable within an allelic series)
binding signal (HOXC10 [16]): 9.87 upbm affinity estimate (log intensity, higher = more binding, comparable within an allelic series)
binding signal (HOXA2 [10]): 10.3 upbm affinity estimate (log intensity, higher = more binding, comparable within an allelic series)
binding signal (HOXA2 [11]): 6.79 upbm affinity estimate (log intensity, higher = more binding, comparable within an allelic series)

CCTAGCTC
binding signal (VENTX): 8.47 upbm affinity estimate (log intensity, higher = more binding, comparable within an allelic series)

ACAATTAT
binding signal (HOXB9 [6]): 9.96 upbm affinity estimate (log intensity, higher = more binding, comparable within an allelic series)
binding signal (PAX4 [3]): 10.6 upbm affinity estimate (log intensity, higher = more binding, comparable within an allelic series)

CTGCATTA
binding signal (HOXA2 [10]): 10.6 upbm affinity estimate (log intensity, higher = more binding, comparable within an allelic series)
binding signal (HOXA2 [11]): 9.83 upbm affinity estimate (log intensity, higher = more binding, comparable within an allelic series)

CCCCCAGC
binding signal (VENTX): 8.03 upbm affinity estimate (log intensity, higher = more binding, comparable within an allelic series)
binding signal (VAX1): 7.08 upbm affinity estimate (log intensity, higher = more binding, comparable within an allelic series)

GCGAGCGC
binding signal (HOXB9 [6]): 8.46 upbm affinity estimate (log intensity, higher = more binding, comparable within an allelic series)
binding signal (HOXB9 [8]): 8.32 upbm affinity estimate (log intensity, higher = more binding, comparable within an allelic series)
binding signal (HOXB9 [9]): 8.42 upbm affinity estimate (log intensity, higher = more binding, comparable within an allelic series)

CGCACGCC
binding signal (HOXC10 [15]): 10.1 upbm affinity estimate (log intensity, higher = more binding, comparable within an allelic series)
binding signal (HOXC10 [16]): 10 upbm affinity estimate (log intensity, higher = more binding, comparable within an allelic series)

GCAATTAC
binding signal (HOXB6): 11.7 upbm affinity estimate (log intensity, higher = more binding, comparable within an allelic series)

GCCCCCCA
binding signal (HOXB6): 8.91 upbm affinity estimate (log intensity, higher = more binding, comparable within an allelic series)

GCCAGCCC
binding signal (HOXC9 [7]): 9.67 upbm affinity estimate (log intensity, higher = more binding, comparable within an allelic series)
binding signal (HOXC9 [12]): 9.67 upbm affinity estimate (log intensity, higher = more binding, comparable within an allelic series)
binding signal (HOXC9 [13]): 9.67 upbm affinity estimate (log intensity, higher = more binding, comparable within an allelic series)
binding signal (VAX1): 7.02 upbm affinity estimate (log intensity, higher = more binding, comparable within an allelic series)
binding signal (HOXC9 [14]): 9.62 upbm affinity estimate (log intensity, higher = more binding, comparable within an allelic series)

CCGCCCCC
binding signal (VENTX): 7.95 upbm affinity estimate (log intensity, higher = more binding, comparable within an allelic series)
binding signal (HOXA2 [10]): 10.2 upbm affinity estimate (log intensity, higher = more binding, comparable within an allelic series)
binding signal (HOXA2 [11]): 6.94 upbm affinity estimate (log intensity, higher = more binding, comparable within an allelic series)
binding signal (HOXB6): 8.81 upbm affinity estimate (log intensity, higher = more binding, comparable within an allelic series)

CCAGGACC
binding signal (VENTX): 7.74 upbm affinity estimate (log intensity, higher = more binding, comparable within an allelic series)

TCCCCCCA
binding signal (HOXA2 [10]): 10.2 upbm affinity estimate (log intensity, higher = more binding, comparable within an allelic series)
binding signal (HOXA2 [11]): 7.41 upbm affinity estimate (log intensity, higher = more binding, comparable within an allelic series)

CGGGCCCG
binding signal (PAX4 [1]): 9.58 upbm affinity estimate (log intensity, higher = more binding, comparable within an allelic series)
binding signal (PAX4 [2]): 9.62 upbm affinity estimate (log intensity, higher = more binding, comparable within an allelic series)
binding signal (PAX4 [3]): 9.21 upbm affinity estimate (log intensity, higher = more binding, comparable within an allelic series)
binding signal (PAX4 [4]): 9.11 upbm affinity estimate (log intensity, higher = more binding, comparable within an allelic series)
binding signal (PAX4 [5]): 9.33 upbm affinity estimate (log intensity, higher = more binding, comparable within an allelic series)

CAGCCAGG
binding signal (HOXC9 [7]): 9.53 upbm affinity estimate (log intensity, higher = more binding, comparable within an allelic series)
binding signal (VENTX): 8.23 upbm affinity estimate (log intensity, higher = more binding, comparable within an allelic series)
binding signal (HOXC9 [12]): 9.58 upbm affinity estimate (log intensity, higher = more binding, comparable within an allelic series)
binding signal (HOXC9 [13]): 9.41 upbm affinity estimate (log intensity, higher = more binding, comparable within an allelic series)
binding signal (HOXC9 [14]): 9.62 upbm affinity estimate (log intensity, higher = more binding, comparable within an allelic series)
